# Measurements published in PMC7862700, “An all-to-all approach to the identification of sequence-specific readers for epigenetic DNA modifications on cytosine”.
# What was measured:
# Experiment in all cases: DAPPL (digital affinity profiling via proximity ligation, sequencing); 10 mM Tris-HCl pH 7.5, 50 mM NaCl, 1 mM DTT, 4% glycerol, room temperature, 30 min; GST-TFs on glutathione beads, 16-mer random dsDNA library, 0.1% formaldehyde crosslink after washing; high values mean tight binding
# [1] = biological target: T1, FLI1 (Homo sapiens, UniProt Q01543 1-452); conditions: protein: recombinant; tags: N-terminal GST; dsDNA, one strand shown
# T1 sequence: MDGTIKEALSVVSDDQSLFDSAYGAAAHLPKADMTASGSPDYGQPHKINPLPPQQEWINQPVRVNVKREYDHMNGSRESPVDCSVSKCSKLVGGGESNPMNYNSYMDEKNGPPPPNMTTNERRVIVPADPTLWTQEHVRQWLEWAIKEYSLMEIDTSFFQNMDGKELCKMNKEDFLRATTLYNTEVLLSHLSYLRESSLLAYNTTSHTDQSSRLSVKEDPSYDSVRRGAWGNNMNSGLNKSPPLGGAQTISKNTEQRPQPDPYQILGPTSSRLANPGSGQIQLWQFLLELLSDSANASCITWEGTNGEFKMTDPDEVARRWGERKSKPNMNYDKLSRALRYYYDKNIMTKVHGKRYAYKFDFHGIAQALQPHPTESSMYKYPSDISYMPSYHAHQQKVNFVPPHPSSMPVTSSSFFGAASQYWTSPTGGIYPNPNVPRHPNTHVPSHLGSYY
# Procedure, shortened: (§1)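 GST fusions of human transcription factors were expressed in yeast and captured with glutathione beads. Once given DNA barcodes and pooled alongside a tag-only sample, they were incubated for 30 min at room temperature with 200 nmole of a random double-stranded 16-mer DNA library in Tris/NaCl/DTT/glycerol buffer, then washed, crosslinked (0.1% formaldehyde), proximity-ligated, PCR-amplified and sequenced on an Illumina NextSeq500. The binding signal of each hexamer is its read frequency for a factor divided by its frequency for the tag-only sample.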
# [2] = biological target: T2, ELK1 (Homo sapiens, UniProt P19419 1-428); conditions: protein: recombinant; tags: N-terminal GST; dsDNA, one strand shown
# T2 sequence: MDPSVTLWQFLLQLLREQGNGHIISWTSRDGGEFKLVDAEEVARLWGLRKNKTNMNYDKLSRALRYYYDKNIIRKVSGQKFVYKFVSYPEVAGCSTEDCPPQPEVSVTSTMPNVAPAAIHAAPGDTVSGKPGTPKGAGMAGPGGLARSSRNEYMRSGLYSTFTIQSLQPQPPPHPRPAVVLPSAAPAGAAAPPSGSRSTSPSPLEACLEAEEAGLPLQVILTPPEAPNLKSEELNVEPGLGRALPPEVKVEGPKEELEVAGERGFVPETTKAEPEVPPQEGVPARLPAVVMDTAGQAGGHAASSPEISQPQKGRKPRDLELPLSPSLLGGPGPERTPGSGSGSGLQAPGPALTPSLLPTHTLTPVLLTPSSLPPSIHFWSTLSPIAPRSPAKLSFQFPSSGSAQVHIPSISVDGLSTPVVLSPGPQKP
# Procedure, shortened: as §1
# [3] = biological target: T3, GABPA (Homo sapiens, UniProt Q06546 1-454); conditions: protein: recombinant; tags: N-terminal GST; dsDNA, one strand shown
# T3 sequence: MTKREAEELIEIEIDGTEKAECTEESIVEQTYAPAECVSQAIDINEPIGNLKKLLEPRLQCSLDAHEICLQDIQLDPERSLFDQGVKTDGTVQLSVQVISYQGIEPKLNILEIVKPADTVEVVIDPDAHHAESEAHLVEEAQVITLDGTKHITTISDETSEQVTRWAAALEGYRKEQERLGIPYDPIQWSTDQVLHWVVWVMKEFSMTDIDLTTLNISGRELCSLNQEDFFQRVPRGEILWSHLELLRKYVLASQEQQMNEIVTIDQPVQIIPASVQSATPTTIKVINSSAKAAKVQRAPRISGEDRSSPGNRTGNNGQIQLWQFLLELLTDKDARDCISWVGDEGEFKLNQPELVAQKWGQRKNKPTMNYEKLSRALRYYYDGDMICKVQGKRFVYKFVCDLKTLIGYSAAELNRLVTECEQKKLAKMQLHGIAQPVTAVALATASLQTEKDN
# Procedure, shortened: as §1
# [4] = biological target: T4, ERG (Homo sapiens, UniProt P11308 1-479); conditions: protein: recombinant; tags: N-terminal GST; dsDNA, one strand shown
# T4 sequence: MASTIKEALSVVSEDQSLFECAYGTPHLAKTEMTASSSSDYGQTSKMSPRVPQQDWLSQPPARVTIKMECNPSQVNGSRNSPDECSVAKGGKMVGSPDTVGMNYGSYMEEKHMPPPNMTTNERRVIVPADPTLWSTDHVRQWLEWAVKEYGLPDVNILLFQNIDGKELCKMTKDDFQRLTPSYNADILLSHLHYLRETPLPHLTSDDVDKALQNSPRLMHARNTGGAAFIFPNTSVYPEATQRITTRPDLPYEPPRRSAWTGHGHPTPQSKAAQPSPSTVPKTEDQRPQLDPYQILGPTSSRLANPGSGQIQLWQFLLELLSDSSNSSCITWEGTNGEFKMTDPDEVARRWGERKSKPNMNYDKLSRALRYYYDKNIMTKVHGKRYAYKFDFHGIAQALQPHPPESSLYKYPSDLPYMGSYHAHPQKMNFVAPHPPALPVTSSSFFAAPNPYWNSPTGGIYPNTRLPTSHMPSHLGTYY
# Procedure, shortened: as §1
# [5] = biological target: ELF1 (Homo sapiens, UniProt P32519 1-619); conditions: protein: recombinant; tags: N-terminal GST; dsDNA, one strand shown
# Sequence of ELF1 (P32519 whole entry): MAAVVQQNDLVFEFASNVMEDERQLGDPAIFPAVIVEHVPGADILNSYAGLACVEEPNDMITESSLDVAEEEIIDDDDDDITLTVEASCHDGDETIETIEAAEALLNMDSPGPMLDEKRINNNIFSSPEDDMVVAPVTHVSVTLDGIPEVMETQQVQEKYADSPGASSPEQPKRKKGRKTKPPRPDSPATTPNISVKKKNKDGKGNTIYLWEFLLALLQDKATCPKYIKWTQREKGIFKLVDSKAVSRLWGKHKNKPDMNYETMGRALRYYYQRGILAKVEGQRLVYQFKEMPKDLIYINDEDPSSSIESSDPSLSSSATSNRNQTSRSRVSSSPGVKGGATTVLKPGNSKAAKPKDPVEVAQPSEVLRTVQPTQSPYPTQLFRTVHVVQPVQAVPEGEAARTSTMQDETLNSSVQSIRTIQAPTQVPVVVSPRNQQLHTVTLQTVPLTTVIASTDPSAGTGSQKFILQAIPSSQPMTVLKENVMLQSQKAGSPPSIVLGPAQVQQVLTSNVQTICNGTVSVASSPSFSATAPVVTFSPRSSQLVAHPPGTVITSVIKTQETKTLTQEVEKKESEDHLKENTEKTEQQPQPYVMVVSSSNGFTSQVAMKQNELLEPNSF
# Procedure, shortened: as §1
# [6] = biological target: T5, EHF (Homo sapiens, UniProt Q9NZC4 1-300); conditions: protein: recombinant; tags: N-terminal GST; dsDNA, one strand shown
# T5 sequence: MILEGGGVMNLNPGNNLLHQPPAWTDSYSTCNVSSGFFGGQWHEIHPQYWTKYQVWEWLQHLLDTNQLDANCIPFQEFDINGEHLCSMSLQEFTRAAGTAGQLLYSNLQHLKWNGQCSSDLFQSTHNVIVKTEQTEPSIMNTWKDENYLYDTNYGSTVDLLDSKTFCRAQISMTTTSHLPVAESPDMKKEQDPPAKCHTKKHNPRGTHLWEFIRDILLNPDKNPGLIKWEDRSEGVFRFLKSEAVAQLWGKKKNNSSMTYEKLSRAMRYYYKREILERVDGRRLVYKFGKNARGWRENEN
# Procedure, shortened: as §1
# [7] = biological target: SPI1 (Homo sapiens, UniProt P17947 1-270); conditions: protein: recombinant; tags: N-terminal GST; dsDNA, one strand shown
# Procedure, shortened: as §1
# [8] = biological target: SPIB (Homo sapiens, UniProt Q01892 1-262); conditions: protein: recombinant; tags: N-terminal GST; dsDNA, one strand shown
# Sequence of SPIB (Q01892 whole entry): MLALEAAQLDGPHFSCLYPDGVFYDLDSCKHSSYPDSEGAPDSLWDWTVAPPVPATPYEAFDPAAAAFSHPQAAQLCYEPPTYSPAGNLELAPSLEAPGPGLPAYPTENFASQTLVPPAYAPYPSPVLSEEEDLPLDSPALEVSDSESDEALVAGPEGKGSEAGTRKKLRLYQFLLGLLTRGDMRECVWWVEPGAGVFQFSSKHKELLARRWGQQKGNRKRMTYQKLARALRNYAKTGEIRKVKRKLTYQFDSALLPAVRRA
# Procedure, shortened: as §1
# [9] = biological target: T6, ELK3 (Homo sapiens, UniProt P41970 1-407); conditions: protein: recombinant; tags: N-terminal GST; dsDNA, one strand shown
# T6 sequence: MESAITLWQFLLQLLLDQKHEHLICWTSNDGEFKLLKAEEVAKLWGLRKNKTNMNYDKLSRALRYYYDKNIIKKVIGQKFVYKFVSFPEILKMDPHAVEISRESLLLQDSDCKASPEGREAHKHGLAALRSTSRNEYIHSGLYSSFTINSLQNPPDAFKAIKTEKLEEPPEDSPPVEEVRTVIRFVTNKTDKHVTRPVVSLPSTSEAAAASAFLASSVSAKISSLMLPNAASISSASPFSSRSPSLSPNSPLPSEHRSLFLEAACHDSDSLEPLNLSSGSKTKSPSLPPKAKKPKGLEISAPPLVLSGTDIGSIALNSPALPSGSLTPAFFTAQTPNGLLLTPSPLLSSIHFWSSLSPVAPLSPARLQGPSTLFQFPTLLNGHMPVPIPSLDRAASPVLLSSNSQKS
# Procedure, shortened: as §1
# [10] = biological target: T7, FEV (Homo sapiens, UniProt Q99581 1-238); conditions: protein: recombinant; tags: N-terminal GST; dsDNA, one strand shown
# T7 sequence: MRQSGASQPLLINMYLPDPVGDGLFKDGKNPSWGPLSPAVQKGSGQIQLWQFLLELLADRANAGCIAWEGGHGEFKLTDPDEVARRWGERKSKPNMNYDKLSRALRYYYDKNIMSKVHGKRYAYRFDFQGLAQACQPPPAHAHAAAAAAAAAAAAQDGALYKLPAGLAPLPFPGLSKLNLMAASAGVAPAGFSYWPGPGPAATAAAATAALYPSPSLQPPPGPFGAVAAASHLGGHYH
# Procedure, shortened: as §1
# [11] = biological target: ETV5 (Homo sapiens, UniProt P41161 1-510); conditions: protein: recombinant; tags: N-terminal GST; dsDNA, one strand shown
# Sequence of ETV5 (P41161 whole entry): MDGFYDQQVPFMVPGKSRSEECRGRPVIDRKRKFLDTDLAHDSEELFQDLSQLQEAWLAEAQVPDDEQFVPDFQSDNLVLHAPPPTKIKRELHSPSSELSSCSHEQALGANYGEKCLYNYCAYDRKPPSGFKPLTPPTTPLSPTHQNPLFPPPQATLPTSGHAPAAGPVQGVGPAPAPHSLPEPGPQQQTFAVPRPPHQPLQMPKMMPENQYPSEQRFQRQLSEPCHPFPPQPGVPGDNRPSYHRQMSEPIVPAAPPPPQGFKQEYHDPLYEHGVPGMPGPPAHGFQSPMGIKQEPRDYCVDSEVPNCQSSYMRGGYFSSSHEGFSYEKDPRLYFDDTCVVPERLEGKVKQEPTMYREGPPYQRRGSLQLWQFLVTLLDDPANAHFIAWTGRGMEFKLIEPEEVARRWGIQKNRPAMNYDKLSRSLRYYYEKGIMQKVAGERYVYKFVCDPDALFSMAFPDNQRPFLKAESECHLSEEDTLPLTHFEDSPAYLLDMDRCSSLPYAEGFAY
# Procedure, shortened: as §1
# [12] = biological target: HSF1 (Homo sapiens, UniProt Q00613 1-529); conditions: protein: recombinant; tags: N-terminal GST; chain copies: 3; dsDNA, one strand shown
# Sequence of HSF1 (Q00613 whole entry): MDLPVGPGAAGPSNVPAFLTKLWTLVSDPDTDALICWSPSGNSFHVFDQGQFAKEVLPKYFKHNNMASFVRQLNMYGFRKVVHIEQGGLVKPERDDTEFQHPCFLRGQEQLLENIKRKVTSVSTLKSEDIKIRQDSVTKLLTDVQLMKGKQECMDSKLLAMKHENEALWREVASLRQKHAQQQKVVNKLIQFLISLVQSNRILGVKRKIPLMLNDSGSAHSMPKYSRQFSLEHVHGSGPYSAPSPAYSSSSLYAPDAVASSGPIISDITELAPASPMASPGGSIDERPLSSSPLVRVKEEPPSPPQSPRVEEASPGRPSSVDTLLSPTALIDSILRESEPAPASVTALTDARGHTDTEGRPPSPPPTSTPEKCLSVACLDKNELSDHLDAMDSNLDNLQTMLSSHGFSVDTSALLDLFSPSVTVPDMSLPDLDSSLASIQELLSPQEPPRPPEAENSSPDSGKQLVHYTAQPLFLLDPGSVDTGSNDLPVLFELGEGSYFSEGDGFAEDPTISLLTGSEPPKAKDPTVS
# Procedure, shortened: as §1
# [13] = biological target: T8, SPIC (Homo sapiens, UniProt Q8N5J4 1-248); conditions: protein: recombinant; tags: N-terminal GST; dsDNA, one strand shown
# T8 sequence: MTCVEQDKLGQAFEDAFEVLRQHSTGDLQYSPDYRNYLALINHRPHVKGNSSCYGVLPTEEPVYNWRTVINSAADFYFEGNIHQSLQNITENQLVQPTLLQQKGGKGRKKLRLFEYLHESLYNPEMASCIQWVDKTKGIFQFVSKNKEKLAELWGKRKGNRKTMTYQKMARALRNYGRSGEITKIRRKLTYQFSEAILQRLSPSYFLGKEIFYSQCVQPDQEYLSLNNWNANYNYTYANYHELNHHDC
# Procedure, shortened: as §1
# [14] = biological target: ELF4 (Homo sapiens, UniProt Q99607 1-663); conditions: protein: recombinant; tags: N-terminal GST; dsDNA, one strand shown
# Sequence of ELF4 (Q99607 whole entry): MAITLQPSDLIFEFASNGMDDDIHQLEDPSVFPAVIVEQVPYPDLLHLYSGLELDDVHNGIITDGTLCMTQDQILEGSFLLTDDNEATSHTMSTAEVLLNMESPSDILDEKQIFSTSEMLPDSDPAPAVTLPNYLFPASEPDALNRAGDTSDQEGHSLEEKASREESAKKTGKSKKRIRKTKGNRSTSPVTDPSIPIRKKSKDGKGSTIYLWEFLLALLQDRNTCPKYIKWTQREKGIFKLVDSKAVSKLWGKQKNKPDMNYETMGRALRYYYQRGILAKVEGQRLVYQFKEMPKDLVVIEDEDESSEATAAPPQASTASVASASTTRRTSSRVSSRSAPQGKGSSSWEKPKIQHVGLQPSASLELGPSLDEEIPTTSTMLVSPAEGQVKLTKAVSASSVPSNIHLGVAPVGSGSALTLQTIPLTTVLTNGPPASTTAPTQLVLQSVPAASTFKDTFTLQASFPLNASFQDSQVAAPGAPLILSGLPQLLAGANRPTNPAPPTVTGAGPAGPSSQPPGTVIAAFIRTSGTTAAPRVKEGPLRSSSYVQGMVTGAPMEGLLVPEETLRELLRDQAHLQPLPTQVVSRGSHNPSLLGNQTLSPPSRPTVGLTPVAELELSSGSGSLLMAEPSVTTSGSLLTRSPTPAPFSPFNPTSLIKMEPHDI
# Procedure, shortened: as §1
# [15] = biological target: T9, ELK4 (Homo sapiens, UniProt P28324-2 1-405); conditions: protein: recombinant; tags: N-terminal GST; dsDNA, one strand shown
# T9 sequence: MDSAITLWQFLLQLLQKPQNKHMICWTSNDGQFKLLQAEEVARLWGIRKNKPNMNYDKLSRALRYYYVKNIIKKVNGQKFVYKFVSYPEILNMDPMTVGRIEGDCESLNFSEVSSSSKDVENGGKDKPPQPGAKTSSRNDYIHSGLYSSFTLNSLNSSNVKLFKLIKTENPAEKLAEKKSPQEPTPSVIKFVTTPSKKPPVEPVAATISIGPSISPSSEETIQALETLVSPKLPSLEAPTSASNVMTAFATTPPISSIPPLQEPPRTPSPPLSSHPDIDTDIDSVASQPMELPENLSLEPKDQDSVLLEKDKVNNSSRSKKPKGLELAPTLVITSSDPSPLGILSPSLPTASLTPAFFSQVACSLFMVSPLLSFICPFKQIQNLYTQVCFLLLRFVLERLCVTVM
# Procedure, shortened: as §1
# [16] = biological target: T10, ETV2 (Homo sapiens, UniProt O00321 1-342); conditions: protein: recombinant; tags: N-terminal GST; dsDNA, one strand shown
# T10 sequence: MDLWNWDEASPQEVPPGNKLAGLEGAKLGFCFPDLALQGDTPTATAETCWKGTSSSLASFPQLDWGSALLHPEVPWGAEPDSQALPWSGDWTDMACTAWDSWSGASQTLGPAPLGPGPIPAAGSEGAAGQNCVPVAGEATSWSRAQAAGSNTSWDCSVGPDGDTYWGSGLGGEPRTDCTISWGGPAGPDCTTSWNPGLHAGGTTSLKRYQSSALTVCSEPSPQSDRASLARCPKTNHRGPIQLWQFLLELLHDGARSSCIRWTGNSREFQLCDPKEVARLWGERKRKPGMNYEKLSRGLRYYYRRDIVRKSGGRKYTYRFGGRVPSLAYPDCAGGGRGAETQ
# Procedure, shortened: as §1
# [17] = biological target: T11, ELF3 (Homo sapiens, UniProt P78545 1-371); conditions: protein: recombinant; tags: N-terminal GST; dsDNA, one strand shown
# T11 sequence: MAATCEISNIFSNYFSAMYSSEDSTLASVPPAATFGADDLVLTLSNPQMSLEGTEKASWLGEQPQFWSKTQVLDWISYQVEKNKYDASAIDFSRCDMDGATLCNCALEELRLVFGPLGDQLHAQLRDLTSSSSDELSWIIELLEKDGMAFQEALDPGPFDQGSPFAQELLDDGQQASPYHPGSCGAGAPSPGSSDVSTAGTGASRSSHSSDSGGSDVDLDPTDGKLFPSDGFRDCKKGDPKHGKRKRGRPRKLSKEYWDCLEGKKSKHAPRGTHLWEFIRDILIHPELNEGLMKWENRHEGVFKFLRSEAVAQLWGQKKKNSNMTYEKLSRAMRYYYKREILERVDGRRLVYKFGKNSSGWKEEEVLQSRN
# Procedure, shortened: as §1
# [18] = biological target: CRX (Homo sapiens, UniProt O43186 1-299); conditions: protein: recombinant; tags: N-terminal GST; dsDNA, one strand shown
# Sequence of CRX (O43186 whole entry): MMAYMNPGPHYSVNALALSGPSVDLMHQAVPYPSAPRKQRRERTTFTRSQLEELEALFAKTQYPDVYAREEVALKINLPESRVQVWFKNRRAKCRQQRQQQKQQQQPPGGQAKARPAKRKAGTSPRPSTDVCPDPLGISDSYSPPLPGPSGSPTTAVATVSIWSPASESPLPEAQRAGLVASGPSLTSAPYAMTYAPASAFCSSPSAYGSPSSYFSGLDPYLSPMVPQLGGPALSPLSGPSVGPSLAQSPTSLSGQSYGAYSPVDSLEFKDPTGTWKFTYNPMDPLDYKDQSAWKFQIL
# Procedure, shortened: as §1
# [19] = biological target: ETV1 (Homo sapiens, UniProt P50549 1-477); conditions: protein: recombinant; tags: N-terminal GST; dsDNA, one strand shown
# Sequence of ETV1 (P50549 whole entry): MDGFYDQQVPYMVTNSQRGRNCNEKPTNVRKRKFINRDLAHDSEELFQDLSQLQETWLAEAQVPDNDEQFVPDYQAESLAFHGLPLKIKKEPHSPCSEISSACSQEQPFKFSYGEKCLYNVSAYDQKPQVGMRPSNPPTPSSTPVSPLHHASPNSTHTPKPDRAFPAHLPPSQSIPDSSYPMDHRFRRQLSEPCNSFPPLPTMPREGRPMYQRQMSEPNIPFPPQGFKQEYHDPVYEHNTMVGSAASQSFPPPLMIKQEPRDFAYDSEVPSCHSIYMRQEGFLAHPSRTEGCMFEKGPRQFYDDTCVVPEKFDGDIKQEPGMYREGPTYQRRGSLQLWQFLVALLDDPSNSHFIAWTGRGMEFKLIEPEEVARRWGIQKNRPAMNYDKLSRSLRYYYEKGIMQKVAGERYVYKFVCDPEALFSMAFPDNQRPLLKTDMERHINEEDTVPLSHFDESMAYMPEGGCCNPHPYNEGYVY
# Procedure, shortened: as §1
sequence,measurement,setting,value
AACCCC,binding signal,[1],"1.08 fold enrichment (6-mer frequency, TF over GST control)"
same,binding signal,[2],"1.17 fold enrichment (6-mer frequency, TF over GST control)"
same,binding signal,[3],"1.1 fold enrichment (6-mer frequency, TF over GST control)"
same,binding signal,[4],"1.17 fold enrichment (6-mer frequency, TF over GST control)"
same,binding signal,[5],"1.16 fold enrichment (6-mer frequency, TF over GST control)"
same,binding signal,[6],"1.21 fold enrichment (6-mer frequency, TF over GST control)"
same,binding signal,[7],"1.12 fold enrichment (6-mer frequency, TF over GST control)"
same,binding signal,[8],"1.18 fold enrichment (6-mer frequency, TF over GST control)"
same,binding signal,[9],"1.14 fold enrichment (6-mer frequency, TF over GST control)"
same,binding signal,[10],"1.24 fold enrichment (6-mer frequency, TF over GST control)"
same,binding signal,[11],"1.14 fold enrichment (6-mer frequency, TF over GST control)"
same,binding signal,[12],"1.03 fold enrichment (6-mer frequency, TF over GST control)"
same,binding signal,[13],"1.33 fold enrichment (6-mer frequency, TF over GST control)"
same,binding signal,[14],"1.29 fold enrichment (6-mer frequency, TF over GST control)"
same,binding signal,[15],"1.36 fold enrichment (6-mer frequency, TF over GST control)"
same,binding signal,[16],"1.18 fold enrichment (6-mer frequency, TF over GST control)"
same,binding signal,[17],"1.22 fold enrichment (6-mer frequency, TF over GST control)"
same,binding signal,[18],"1.21 fold enrichment (6-mer frequency, TF over GST control)"
same,binding signal,[19],"1.08 fold enrichment (6-mer frequency, TF over GST control)"
